Source: PubChem BioAssay
HCV inhibitor – qHTS Assay for Inhibitors of Hepatitis C Virus (HCV); Huh7.5.1 HCVcc-Cre infection, luciferase reporter, 44 h; Potency, µM (top dose mostly 41.8 µM), actives largely listed as inhibitors; 340,000 tested, 3.4% active; active = well fitted inhibition curve with a large enough effect; inconclusive = small, poorly fitted or top-dose-only effect, or another doubt; inactive = no such curve, though single readings can be large or run the other way
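A cell-based infection assay in which seeded cells (1,000 per well) receive test compound after 4 h, are inoculated with HCVcc-Cre at approximately 0.5 moi, and are incubated 44 h before luminescence detection.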
SARS PLP yeast – qHTS of Yeast-based Assay for SARS-CoV PLP; S. cerevisiae expressing SARS-CoV PLpro, growth rescue; Potency, µM (titrated, usually from 32.9 µM), hits mostly activators; 330,000 tested, 0.19% active; calls by dose curve; also: nearly all actives have a fitted effect of over 55% in size
FMDV inh – High Throughput Screening for Foot and Mouth Disease Virus Antivirals. Potency, µM (top dose mostly 57.9 µM), most hits filed as inhibitors. FMDV antiviral cell-based qHTS. AID 1159524, 2015. 410,000 tested, 1.2% active; calls by dose curve; tested in HEK293T cells; also: read-out not given here; nearly all actives have a fitted effect of over 45% in size
MARV entry inh – qHTS for inhibitors of binding or entry into cells for Marburg Virus | Marburg virus pseudotyped entry inhibition, cell reporter | Potency, µM (highest dose often 37.8 µM), actives largely listed as inhibitors | 300,000 tested, 1.8% active | AID 540276, 2011; calls by dose curve; tested in HEK293 cells
HCMV antiviral – qHTS Assay for inhibitors of the human cytomegalovirus (HCMV); 410,000 tested, 4.5% active; activity change, negative = inhibition, % at 57.5 µM; HFF cells, HCMV-luciferase reporter, 72 h; hits give low values; in the data active = activity change below about -60%; inconclusive = no clear call, values can overlap the other calls; inactive = above about -39%
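Two-dose cell screen: HFF monolayers treated with compounds and infected with luciferase-expressing HCMV at 1 PFU/cell, 72 h at 37C, then lysed for luciferase measurement.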
Lassa entry inh – qHTS for Inhibitors of binding or entry into cells for Lassa Virus; 300,000 tested, 1.2% active; Lassa virus pseudotype entry inhibition, cell reporter; AID 540256, 2011; Potency, µM (series often up to 37.9 µM), usual class: inhibitors; calls by dose curve; tested in HEK293 cells; also: nearly all actives have a fitted effect of over 50% in size
A number is an active result; n = inactive; u = inconclusive; x = no result given; ! = not confirmed by another sample; [ ] = dose if it differs, or a comment. In the library only some 8% were active in any assay of this set; here they are far more common.

SMILES	HCV inhibitor	SARS PLP yeast	FMDV inh	MARV entry inh	HCMV antiviral	Lassa entry inh
CC(=O)Nc1c(C#N)c(-c2ccccc2)c(C#N)c(=O)n1-c1ccc(C)cc1	x	x	n	x	n	x
O=C(Nn1c(Cc2ccccc2)nc2ccccc2c1=O)c1c(O)c2cccc3c2n(c1=O)CCC3	n	n	n	x	-66	x
O=C(Cc1ccccc1)c1ccccc1C(=O)N1CCCCC1	3.2µM	n	n	u	n	n
O=C(c1ccccc1CCc1ccccc1)N1CCOCC1	n	n	n	n	-104	n
CC(C)(C)C(=O)Nc1ccc(C(=O)N/N=C/c2ccccc2OC(=O)c2ccccc2)cc1	u	n	n	u	n	u
O=C(CCCCCN1C(=O)CCC1=O)Nc1ncn[nH]1	n	n	n	n	-103	n
COC(=O)C1=C(c2ccc(OC(F)(F)F)cc2)C[C@@H]2CC[C@H]1N2C(=O)NCc1ccc(F)cc1	u	n	n	x	n	x
COc1ccccc1-c1cc(NC(C)=O)c2ncc(-c3cccc(C(F)(F)F)c3)n2c1	x	x	n	x	n	x
O=C(c1cc2nc(-c3cccs3)cc(C(F)(F)Cl)n2n1)N1CCCc2ccccc21	7.1µM	n	x	u	-87	n
c1cc(-c2cc3nc(NC4CCCCC4)ccn3n2)ccc1OCCN1CCOCC1	x	x	u	x	n	x
O=C(C1=C(c2ccccc2)C(=O)c2ccccc2C1=O)c1ccccc1	10µM	n	10µM	u	-99	2.6µM
COc1ccc(C(=O)N/N=C/c2ccc(OC(=O)c3ccccc3)cc2)cc1	n	n	n	n	n	n
CCCNc1nc2c(c(=O)n(C)c(=O)n2C)n1CC(O)COc1ccccc1 (centres undefined)	x	x	u	n	n	n
Cc1onc(-c2c(F)cccc2Cl)c1C(=O)Nc1ccc(S(=O)(=O)N2CCOCC2)cc1	n	n	n	u	-69	n
O=C(c1nn2c(C(F)(F)F)cc(-c3ccco3)nc2c1Br)N1CCCc2ccccc21	13µM!	n	n	u	n	u
O=C(Nc1ccc2cn[nH]c2c1)c1ccc(Cl)c(S(=O)(=O)N2CCOCC2)c1	n	n	n	u	n	n
CC(=O)OCC1=C[C@@H]2OC(=O)C3=CO[C@@H](O[C@@H]4O[C@H](CO)[C@@H](O)[C@H](O)[C@H]4O)[C@H]1[C@@H]32	n	n	n	x	n	x
CCCCCn1c(=O)[nH]c2cc(C(=O)N3CCN(c4ccc(C(C)=O)cc4)CC3)ccc2c1=O	7.94µM	n	u	u	-74.0	n
N#Cc1ccc(-c2csc(NNC(=O)c3ccccc3)n2)cc1	n	n	n	10µM	n	u
CC(C)N1CCN(c2ccc(OC[C@H]3CO[C@](Cn4cncn4)(c4ccc(Cl)cc4Cl)O3)cc2)CC1	u	x	n	x	-99	x
CC(=O)Nc1cc(-c2ccc(N3CCN(C)CC3)cc2)cn2c(-c3ccccc3)cnc12	x	x	n	x	-60	x
O=C(Nc1ccc(NC(=O)c2ccco2)cc1)c1ccc2c(c1)OCCO2	u	n	n	n	-72.5	n
CC1(C)Cc2c(sc(N)c2C#N)C(C)(C)N1	n	n	n	x	n	x
O=C(Nc1ccccc1C(=O)Nc1ccc2c(c1)OCO2)c1ccco1	12.6µM	n	n	u	n	u
COc1ccccc1NC(=O)N1CCC(c2nc3cc(C)c(C)cc3[nH]2)CC1	u	n	n	u	-64.0	u
SMILES	HCV inhibitor	SARS PLP yeast	FMDV inh	MARV entry inh	HCMV antiviral	Lassa entry inh
COc1ccc(CN2CCc3nnc(CCc4ccccc4)n3CC2)c(OC)c1C	x	x	n	x	x	x
CN(C)C(=O)c1cccc(-c2cnc3c(NC=O)cc(-c4cccc(C(F)(F)F)c4)cn23)c1	x	x	32µM	x	u	x
CCc1nc(Sc2nnnn2-c2ccccc2)c2c3c(sc2n1)CCCC3	u	n	u	n	n	u
O=C(CSc1nc(O)cc(=O)n1-c1ccccc1)Nc1nc2ccccc2s1	n	n	n	n	n	n
CCCC/C(O)=C/c1nc2ccccc2[nH]c1=O	n	n	n	n	-78.9	n
CCCNc1nc2c(c(=O)n(C)c(=O)n2C)n1Cc1ccc(F)cc1	11µM	n	u	x	n	x
COc1ccc2[nH]c3nc(SCC(=O)NNC(=O)c4ccc(OC)c(OC)c4)nnc3c2c1	n	n	7.1µM	n	n	n
CC1C/C(=N\NC(N)=S)c2cc(Cl)ccc2S1 (centres undefined)	n	n	u	13µM	n	u
CC(=O)Nc1ccc(S(=O)(=O)Nc2nc3n(n2)C(c2ccccc2)C=C(c2ccc(Cl)cc2)N3)cc1 (centres undefined)	x	x	n	x	n	n
CC1CCc2nc3ncn(CC(=O)Nc4cccc(C#N)c4)c(=O)c3cc2C1 (centres undefined)	x	x	n	x	n	n
CCOc1ccccc1N(C)C(=O)Cn1ncc2c([nH]c3ccccc32)c1=O	u	n	n	6.3µM	n	n
CCN(CC)S(=O)(=O)c1ccc2c(c1)N(CC(=O)N1CCN(c3cccc(C)c3C)CC1)C(=O)CO2	x	x	n	x	n	n
N#Cc1ccc(-c2csc(NNC(=O)c3ccc(Br)cc3)n2)cc1	8.9µM	n	n	u	-106	n
O=C(Nc1ccccc1C(=O)Nc1ccccc1)c1ccco1	n	n	n	n	n	n
COC1=C(c2ccccc2)C(=O)c2ccccc2C1=O	u	n	u	n	n	n
Cc1ccc(O)c(N=Cc2sc3ccccc3c2Cl)c1	n	n	n	n	n	n
Cn1c(=O)c2c(nc(NCc3ccccc3)n2Cc2ccc(F)cc2)n(C)c1=O	n	n	x	x	x	x
O=C(Nc1ccc2c(c1)OCCO2)C1c2ccccc2OCC(=O)N1Cc1ccco1 (centres undefined)	x	x	n	x	n	x
O=C1CCCC2=C1C(c1ccccc1)C1C(=O)c3ccccc3C1=N2 (centres undefined)	u	n	n	n	n	n
COC(=O)C1=C(c2ccc(OC(F)(F)F)cc2)C[C@@H]2CC[C@H]1N2C(=O)NCc1cccc2ccccc12	10µM	n	13µM	x	n	x
CCCCCn1c(=O)[nH]c2cc(C(=O)N3CCN(c4ccc(OC)cc4)CC3)ccc2c1=O	x	x	n	u	n	n
CN(C)/C=N/c1nc(-c2ccc3ccccc3c2)cs1	u	n	n	u	n	10µM
CC1CN(CC(=O)c2ccccc2Cl)CC(C)O1 (centres undefined)	n	n	n	n	-61.4	n
COc1cccc(-c2cc(NC=O)c3ncc(-c4cccc(C(=O)NCCN(C)C)c4)n3c2)c1	x	x	n	x	n	x
CCOc1ccc(NC(=O)CSc2nc(-c3cccs3)cc(C(F)(F)F)n2)c([N+](=O)[O-])c1	n	n	n	u	-101	n
CC(C)=CCCC1(C)C=Cc2c(O)c3c(c(CC=C(C)C)c2O1)OC12C(=CC4CC1C(C)(C)OC2(C/C=C(/C)C(=O)O)C4=O)C3=O (centres undefined)	x	x	5.6µM	x	x	x
CCn1c(SCC(=O)Nc2ccccc2N2CCCCC2)nc2c1c(=O)n(C)c(=O)n2C	u	u	u	u	-69	n
CC(C)Sc1nc2c(c(=O)n(C)c(=O)n2C)n1Cc1ccc(Cl)cc1	10µM	n	u	n	n	n
